Results on nine molecules are retold here after PubChem BioAssay (NCI).

Assay in all cases: NCI-60 one-dose screen, 48 h (100 = growth as untreated, 0 = no growth, -100 = all killed)
Holding throughout (details): 10 µM unless noted

The subject of assay [1] is NCI-H23 lung.
The test system of assay [2] is NCI-H226 lung.
The subject of assay [3] is NCI-H322M lung.
Assay [4] has as its system HOP-62 NSCLC.
Assay [5] relates to NCI-H460 lung.
Assay [6] concerns NCI-H522 lung.
For assay [7], the system named is A549/ATCC NSCLC.
The subject of assay [8] is 786-0 renal.
Assay [9] relates to DU-145 prostate.
Assay [10] concerns MALME-3M melanoma.
The test system of assay [11] is MDA-MB-231 breast.
Assay [12] deals with RXF 393 renal.
In assay [13] the test system is SF-268 CNS.
Assay [14] deals with SF-295 CNS.
Assay [15] relates to SF-539 CNS.
Assay [16] deals with UACC-257 melanoma.
Assay [17] concerns M14 melanoma.
The subject of assay [18] is HCT-15 colon.
In assay [19] the test system is COLO 205 colon.
In assay [20] the test system is K-562 leukemia.

This is part of a sample that, as a whole, favours compounds with a hit. Of some 83,000 tested, about 20% had one in any assay.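 Cells were grown in 96-well plates and exposed to the test compound at a single concentration for 48 hours; results are reported as percent growth, with values below 10 considered active.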 Unmarked numbers belong to inactive results. Activity calls are given as the source filed them.

On to `Cc1c(C(N)=O)sc2c1C(=O)N(Cc1ccccc1)C1=NN=C(c3ccc(Cl)cc3)CN12`, for which the growth in assay [1] is 58.9%; in [2], 73.9%; in assay [3] it was 38.1%; in assay [4], 66.3%; in assay [5] it was 28%; in [6] it was 67.1%. The growth is 46% in assay [7]; 43% in assay [8]; 46.1% in assay [9]; 58.9% in assay [10]; 37.3% in assay [11]; 51.3% in assay [12]. Further, the growth in assay [13] was 38.6%; in assay [14], 29.1%; in assay [15], 53.2%; in assay [16], 59.8%; in [17], 41.5%; in [18], 22.6%.

On to `COc1ccc(C2=NNC(c3cc(Cc4ccc(O)c(C5CC(c6ccc(OC)cc6)=NN5)c4)ccc3O)C2)cc1` (stereo not drawn), for which the growth in [1] was 35.9%; in assay [2], 82.6%; in [3], 32.1%; in assay [4] it was 60%; in assay [5], 27.5%; in assay [6], -7.59% (active). In addition, the growth is 35.2% in [7]; 56.1% in [8]; 69.3% in assay [9]; 78.9% in [10]; 58.3% in [11]; 72.6% in assay [12]. Moreover, the growth is 44% in [13]; 6.47% (active) in [14]; 57.2% in [15]; 70.6% in [16]; 59.3% in assay [17]; 43.3% in [18].

For the molecule `O=[N+]([O-])c1ccc2c(c1)S(=O)c1cc([N+](=O)[O-])ccc1N2`, the growth in assay [1] is 103%; in assay [2] it was 91.9%; in assay [3], 117%; in [4], 67.3%; in [5], 96.4%; in [6] it was 97%. Further, the growth was 108% in assay [8]; 108% in assay [19]; 116% in [9]; 115% in [20]; 113% in assay [10]; 96.3% in assay [11]. For the same molecule, the growth is 104% in assay [12]; 104% in assay [13]; 106% in assay [14]; 98.3% in assay [15]; 96.6% in assay [16]; 91.7% in assay [17]. Besides, the growth in [18] was 99%.

As to `ClC1C2CC(c3ccccc32)C1Cl` (stereo not drawn), the growth was 106% in [1]; 109% in assay [2]; 123% in assay [3]; 129% in assay [4]; 110% in assay [5]; 100% in assay [6]. Besides, the growth in assay [7] is 110%; in assay [8], 103%; in assay [9], 118%; in assay [10], 126%; in [11] it was 107%; in assay [12] it was 110%. Besides, the growth is 110% in assay [13]; 123% in assay [14]; 95.8% in assay [15]; 112% in [16]; 103% in assay [17]; 109% in [18].

Take `COc1ccc2c(c1)nc(N)c1c3cc(C)c(C)cc3cn21`: the growth was 80.4% in [1]; 86.8% in assay [2]; 94% in assay [3]; 84.7% in assay [4]; 48.4% in [5]; 19.6% in [6]. For the same molecule, the growth in [7] was 79.4%; in assay [8] it was 91.2%; in [10], 76.5%; in assay [11] it was 84.6%; in [12], 78.1%; in assay [13] it was 75.6%. The growth in assay [14] was 64.3%; in assay [15] it was 95.7%; in assay [16], 83.7%; in assay [17] it was 57.5%; in [18], 48.7%.

On to `O=C(/C=C/c1cccnc1)NCCCCC1CCCN(C(=O)c2ccccc2)C1` (stereo not drawn), for which the growth in [1] is 70.1%; in assay [2], 98.5%; in assay [3], 65.3%; in [4] it was 85.1%; in assay [5], 29%; in assay [6] it was 1.41% (active). The growth was 49% in assay [7]; 71.7% in assay [8]; 33.4% in assay [9]; 83.7% in assay [10]; 82.6% in [11]; 109% in [12]. For the same molecule, the growth in assay [13] is 74%; in assay [14] it was 4.84% (active); in assay [15], 28%; in assay [16] it was 109%; in assay [17] it was 18.7%; in assay [18] it was 42%.

As for `Cc1nn(-c2ccccc2)c2nc3c(nc12)C(=O)CCC3`, the growth in [1] was 80.4%; in [2], 107%; in assay [3], 93.1%; in [4], 92.9%; in assay [5], 104%; in assay [6] it was 74%. Also, the growth in [7] is 92.9%; in assay [8], 88.5%; in assay [9] it was 104%; in [10], 98%; in assay [11], 108%; in assay [12], 116%. In addition, the growth is 103% in assay [13], 99.8% in [16], 106% in [17] and 88.5% in [18].

Take `Cn1cc(-c2nc(-c3c[nH]c4ncc(F)cc34)cs2)c2cccnc21`: the growth in [1] is 92.1%; in assay [2], 98.8%; in assay [3], 107%; in assay [4], 108%; in assay [5], 96.3%; in assay [6], 140%. Moreover, the growth in assay [7] was 107%; in assay [8], 94.4%; in assay [10], 101%; in assay [11], 68.8%; in assay [12], 98.3%; in assay [13] it was 116%. The growth in assay [14] is 107%; in [15] it was 113%; in assay [16] it was 119%; in assay [17], 86.6%; in assay [18], 97.1%.

For `NC(N)=NN=c1c(=O)c2ccccc2c1=O`, the growth in assay [1] is 58%; in [2], 94.6%; in assay [3] it was 102%; in assay [4], 32.3%; in assay [5] it was 0.312% (active); in assay [6], 80.8%. The growth in [7] is 95.1%; in [8], 108%; in [9], -97.4% (active); in assay [10] it was -96.4% (active); in assay [11] it was 90.8%; in assay [13] it was 50.6%. Besides, the growth is 66% in assay [14]; 112% in assay [15]; 106% in assay [16]; -90.8% (active) in [17]; 43.4% in [18].
